IDH1 R132H inh: inhibitors of human mutant IDH1 R132H. O75874. IDH1-R132H enzyme, NADPH consumption, diaphorase/resazurin fluorescence. hit rate 0.093% among 390,000. Potency, µM (doses to about 76.6 µM), inactives show top-dose activity change, negative = inhibition, most hits filed as inhibitors. AID 602179; further: potency means the concentration at half of the fitted maximal effect; on the % scale 0 is the no-effect control and ±100 the full control effect; nearly all actives have a fitted effect of over 65% in size
Target sequence (O75874 whole entry R132H, stated change not applied): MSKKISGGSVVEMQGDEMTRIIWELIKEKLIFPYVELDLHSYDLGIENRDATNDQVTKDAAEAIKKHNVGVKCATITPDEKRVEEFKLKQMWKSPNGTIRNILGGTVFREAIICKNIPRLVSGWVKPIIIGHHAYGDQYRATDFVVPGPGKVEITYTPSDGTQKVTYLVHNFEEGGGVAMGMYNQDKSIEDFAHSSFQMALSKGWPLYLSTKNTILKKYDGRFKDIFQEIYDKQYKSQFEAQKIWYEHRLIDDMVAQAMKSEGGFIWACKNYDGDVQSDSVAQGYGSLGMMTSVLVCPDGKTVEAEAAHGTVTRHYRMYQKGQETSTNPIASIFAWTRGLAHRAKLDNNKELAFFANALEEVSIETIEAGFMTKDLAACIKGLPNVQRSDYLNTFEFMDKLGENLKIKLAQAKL
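IDH1-R132H (0.5 ug/mL dispensed) in pH 7.5 Tris buffer was preincubated 30 min with compound, then given a substrate mix of 0.016 mM NADPH and 2 mM alpha-KG for 80 min at room temperature; remaining NADPH was read by diaphorase/resazurin fluorescence.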
TDP43 rescue: inhibitors of TDP-43 toxicity in yeast; TDP-43 expressing yeast growth rescue, BacTiter-Glo, 24 h; Potency, µM (doses to about 46.1 µM), for the others: at the highest dose growth rescue (activation), usual class: activators; hit rate 1.8% among 410,000; further: potency means the concentration at half of the fitted maximal effect; % of control where 0% means no effect; nearly all actives have a fitted effect of over 50% in size
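Yeast expressing TDP-43 (pregrown in raffinose, seeded at OD600=0.02 in galactose medium) exposed to compounds 24 hr at 30 deg C. Growth read by BacTiter-Glo luminescence; rescue of toxicity appears as increased signal.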
aSyn yeast inh: inhibitors of alpha-synuclein toxicity in yeast; Yeast expressing alpha-synuclein, growth rescue, BacTiter-Glo, 24 h; Potency, µM (top dose mostly 46.1 µM), for the others: top-dose growth rescue (activation), usual class: activators; hit rate 0.14% among 370,000; AID 652106; further: potency means the concentration at half of the fitted maximal effect; % of control where 0% means no effect; nearly all actives have a fitted effect of over 65% in size
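Screening used galactose-induced yeast with toxic alpha-synuclein levels, exposed to compound for 24 hr at 30 deg C. Cell growth, read with BacTiter-Glo luminescence, gave the measured signal.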
Abeta yeast res: restores growth of yeast expressing A-beta42 peptide; Potency, µM (doses to about 46.1 µM), most hits filed as activators; hit rate 0.063% among 410,000; yeast expressing A-beta42, growth rescue, OD600, 48 h; response scale: 0% DMSO, 100% iron-clioquinol control; AID 1347071; further: potency means the concentration at half of the fitted maximal effect; nearly all actives have a fitted effect of over 55% in size
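Yeast A-beta toxicity model in growth medium with pinned compounds, 48 h at 30 C; growth read as absorbance at 600 nm. Normalized to FeCl3/clioquinol equimolar mix (positive) and DMSO (negative).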
LDHA inh: LDHA (human) enzyme inhibition; activity change, % (values are at about 110 or 230 µM); hit rate 0.15% among 480,000; AID 1347041; purified LDHA, NADH/diaphorase-resazurin fluorescence; active compounds read low; P00338; in the data active means activity change below about -30%; inconclusive means mostly about -25% to -30%;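 further: plate controls were DMSO wells for no effect and wells without enzyme for full effect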
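LDH5 2 nM; NADH 0.06 mM, pyruvate 0.2 mM; 200 mM Tris pH 7.4, EDTA, Tween-20; 5 min RT. Detection: diaphorase 0.133 mg/mL + resazurin 37 µM, fluorescence ex540/em590 at 0 and 20 min; normalized to enzyme-free and DMSO wells.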
FUS suppressor: rescues growth of FUS-expressing yeast; S. cerevisiae FUS-expressing, growth rescue, OD600, 24 h; Potency, µM (series often up to 76.6 µM), hits mostly activators; hit rate 0.24% among 390,000; AID 1347120;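 further: potency means the concentration at half of the fitted maximal effect; plate controls were DMSO vehicle for no effect and reference control for full effect; nearly all actives have a fitted effect of over 55% in size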
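Toxicity suppression screen in FUS-yeast. Cells induced with 2% galactose, starting OD 0.005, treated 24hr at 30C with compounds at multiple final concentrations; growth by OD600.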
An asterisk follows results filed as active; i = inactive; ? = inconclusive; · = no result shown; ! = not confirmed by another sample. In the library only some 2% were active in any assay of this set; here they are far more common. Unless noted, the call rests on the fitted dose curve; in most records, active means well fitted curve in the direction sought with a large enough effect; inconclusive means small, poorly fitted or top-dose-only effect, or another doubt; inactive means no such curve, though single readings can be large; an effect the other way counts as inactive or inconclusive.

SMILES	IDH1 R132H inh	TDP43 rescue	aSyn yeast inh	Abeta yeast res	LDHA inh	FUS suppressor
O=C(Nc1ccc(Nc2ccccc2)cc1)C(Cl)(Cl)Cl	8%	35µM*	1%	i	-7	·
Cc1cc(Cl)ccc1-n1c(CCC(=O)O)ccc1-c1cccs1	20%	22µM*	·	i	-6	?
Cc1nnc2c3ccccc3nc(N3CCN(c4cccc(Cl)c4)CC3)n12	-11%	25µM*	·	i	-14	i
ICC[n+]1csc2ccccc21	·	·	-1%	·	-22	·
O=C(Nc1cc(F)cc(F)c1)c1n[nH]c(=O)c2ccccc12	·	·	·	·	-3	·
Cc1ccccc1Nc1nnc(SCC(=O)Nc2ccccc2[N+](=O)[O-])s1	4%	16µM*	5%	i	-8	i
Cc1cccc(-n2c(SCC(=O)Nc3ncc(Cl)cc3Cl)nc3ccccc32)c1	7%	25%	5%	i	2	?
COC(=O)C1=C(C(=O)OC)SC(=C(Cl)C(=S)NCc2ccccc2)S1	·	·	·	·	8	·
Cc1nc(SC2CC(=O)N(c3ccccc3)C2=O)n[nH]1 (configuration not stated)	15%	4.5µM*	-11%	i	-11	i
Cc1ccc(C(=O)/C=C/c2cccc(C#N)c2)o1	·	·	·	·	12	·
Cc1ccccc1NC(=O)CCC(=O)N1CC(C)Sc2ccccc21 (configuration not stated)	0%	?	·	i	1	i
COc1ccc(OC)c(/C=C/C(=O)c2ccc3c(c2)OCCO3)c1	0%	11µM*	-11%	i	-15	i
O=C1OC(Sc2ccccc2)(c2ccccc2)c2ccccc21 (configuration not stated)	10%	11µM*	14%	i	-1	i
CCC(C)[C@H](NC(=O)OC(C)(C)C)C(=O)N/N=C/C1=Cc2ccccc2OC1 (some centres not stated)	2%	-19%	0%	i	1	28µM*
O=C(Nc1ccccc1F)c1nc(SCc2ccccc2F)ncc1Cl	-16%	11%	·	i	-10	i
O=S(=O)(c1cc(Cl)ccc1Cl)N1CCCC1	2%	29%	7%	i	-15	i
Cc1c(Cl)cccc1NC(=O)CCNC(=O)c1cccs1	·	·	·	·	-12	·
Cc1ccc(N2C(=O)C(c3c(C)[nH]n(-c4ccccc4)c3=O)(C(F)(F)F)C3=C2CC(C)(C)CC3=O)cc1 (configuration not stated)	1%	21%	-11%	i	-3	i
Clc1ccc(OCc2nc(-c3ccncc3)no2)c(Cl)c1	6%	?	10%	i	3	i
COc1cc(C(=O)NCC(=O)OCC(=O)c2cccc3ccccc23)cc(OC)c1OC	4%	8%	0%	i	2	13µM*
CC1CCC/C(=C\Nc2ccc3c(c2)OCO3)C1=O (configuration not stated)	0%	-10%	-4%	i	10	16µM*
Cn1c(=O)[nH]c(=O)c2c1nc(N1CCN(c3cccc(Cl)c3)CC1)n2Cc1ccccc1	·	·	·	·	1	·
Cc1cc(C)nc(SCc2nnc(SCc3ccccc3Cl)o2)n1	9%	16µM*	18%	i	-5	i
CSc1cccc(N2CC(C(=O)Nc3cc(Cl)ccc3-n3cncn3)CC2=O)c1 (configuration not stated)	·	·	·	·	-9	·
N#Cc1ccccc1CN1CCc2cc(S(=O)(=O)N3CCOCC3)ccc21	·	·	·	·	-19	·
SMILES	IDH1 R132H inh	TDP43 rescue	aSyn yeast inh	Abeta yeast res	LDHA inh	FUS suppressor
O=C(NC12CC3CC(CC(C3)C1)C2)c1ccc(Br)o1	-2%	-1%	-11%	i	3	i
Cc1ncc(-c2ccc(S(=O)(=O)Nc3cccc(Cl)c3C)cc2)o1	·	·	·	·	-31*	·
O=C(O)c1ccc(NC(=O)c2cc(-c3ccco3)nc3ccccc23)cc1	·	·	·	·	10	·
C/C(=C\c1ccccc1)C(=O)Nc1nccs1	0%	11µM*	-13%	i	-18	i
CCn1ncc(Br)c1C(=O)Nc1ccccc1C(=O)OC	0%	14µM*	-7%	i	-2	i
CC(C[N+](C)(C)C)OC(=O)C1(c2ccccc2)CCCC1 (configuration not stated)	-2%	-6%	0%	i	-31*	i
CCOc1ccc2oc(=O)cc(CN3CCN(c4ccccc4)CC3)c2c1	15%	6%	·	i	-30*!	i
CCOC(=O)Nc1ccc2c(c1)N(C(=O)CN(C)C)c1ccccc1S2	6%	-5%	-3%	i	0	i
COc1ccc(NC(=O)CN(C)CC(=O)Nc2ccccc2SC)cc1	7%	9%	1%	i	-35*	·
Cc1cccc(C(C)C)c1NC(=O)COC(=O)c1ccc2ccccc2n1	·	·	·	·	-22	·
CCCCC1Cc2[nH][nH]c(=O)c2C(c2ccc(Cl)cc2)O1 (configuration not stated)	·	11µM*	-5%	i	-1	?
N#CCSc1sc(=S)sc1SCC#N	·	·	·	·	6	·
c1ccc(Cn2c(SCc3nc4ccccc4s3)nnc2-c2ccco2)cc1	3%	14µM*	4%	i	-3	?
CS(=O)(=O)c1nc2ccccc2n1Cc1ccccc1	0%	14%	6%	i	-8	i
COc1cccc(C(=O)N/N=C/C(Br)=C/c2ccccc2)c1	12%	20µM*	12%	i	-2	i
Cc1cc(C)cc(NC(=O)COC(=O)CCC2CCCC2)c1	0%	13µM*	1%	i	1	i
COc1ccc(-c2csc3ncnc(N4CCN(c5ccccc5)CC4)c23)cc1	-5%	11µM*	15%	i	-5	i
Cc1c(C(=O)N2CCN(S(=O)(=O)c3cc(F)ccc3F)CC2)oc2ccccc12	-7%	14µM*	9%	i	1	i
O=Cc1c(-c2cc(Cl)ccc2Cl)[nH]c2ccccc12	·	·	·	·	2	·
O=C(Cc1csc(-c2ccsc2)n1)Nc1ccnn1Cc1ccccc1Br	·	·	·	·	-1	·
O=S(=O)(Nc1ccc(N2CCOCC2)cc1)c1c(F)cc(F)cc1Br	12%	?	22µM*	i	4	i
COc1ccc(N(CC(=O)N2CCN(Cc3ccccc3)CC2)S(=O)(=O)c2ccc(F)cc2)cc1	·	·	·	·	5	·
O=C(Nc1cc([N+](=O)[O-])ccc1O)c1cccc(C(=O)Nc2cc([N+](=O)[O-])ccc2O)c1	-8%	6%	0%	i	-35*	i
CC(C)(C)S(=O)N1Cc2cc(C(=O)NCc3ccc(Oc4ccccc4)cc3)nc(-c3cccc(-c4cc5ccccc5o4)c3)c2[C@H]1CCO (some centres not stated)	·	28%	-27%	i	-6	?
